# Over roughly 33,000 sequences, “E-score (-0.5 to 0.5)” has its median near -0.035; the highest 2% begin near 0.34. The sample as a whole holds a higher share of the highest values than the screen did.
# Biological target: T1, Mot3 (UniProt P54785)
# T1 sequence: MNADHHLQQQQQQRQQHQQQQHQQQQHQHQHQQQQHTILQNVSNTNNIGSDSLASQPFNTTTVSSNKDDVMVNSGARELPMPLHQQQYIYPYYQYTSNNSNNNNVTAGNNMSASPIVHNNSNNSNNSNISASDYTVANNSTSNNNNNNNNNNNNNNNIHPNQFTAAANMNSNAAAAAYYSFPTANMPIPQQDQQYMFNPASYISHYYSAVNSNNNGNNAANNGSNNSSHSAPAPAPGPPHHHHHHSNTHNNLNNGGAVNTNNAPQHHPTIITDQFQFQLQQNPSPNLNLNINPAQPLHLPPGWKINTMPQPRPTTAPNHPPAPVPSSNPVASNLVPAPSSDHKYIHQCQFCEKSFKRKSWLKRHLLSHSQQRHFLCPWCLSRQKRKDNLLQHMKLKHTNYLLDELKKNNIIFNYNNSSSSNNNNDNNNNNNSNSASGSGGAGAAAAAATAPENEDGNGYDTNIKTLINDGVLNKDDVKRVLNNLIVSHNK
# Test: PBM E-score (8-mer binding enrichment) (E-score (-0.5 to 0.5)); higher = stronger / more preferred TF binding
# Settings: protein concentration: 200 nM; construct: GST-full length
# In short: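 Yeast transcription factors carrying a GST tag, as full-length proteins or DNA-binding domains, were produced by PURExpress in vitro transcription/translation. About 100-200 nM protein was applied to universal all-10-mer Agilent arrays, double-stranded by primer extension on fresh or once-stripped slides. Bound protein was detected with fluorescent anti-GST, and scans were normalised with masliner. The Universal PBM Analysis Suite gave each ungapped eight-base word, pooled with its reverse complement, an E-score, a modified Wilcoxon-Mann-Whitney statistic.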
row,Sequence,PBM E-score
1,ACCTGAAC,0.0861
2,AGCAGGCC,-0.0206
3,TGGTGTAA,0.186
4,CCAGGAAG,-0.078
5,ATTTTCAA,0.12
6,AGAAAGAG,-0.195
7,CTTACCTA,0.175
8,CGCTCCAC,-0.234
9,ACTGTGCC,0.265
10,CGGAACTC,-0.29
11,GTCAGGGA,-0.339
12,CTTGGCAC,-0.0521
13,TCATAACA,0.255
14,CAGGTACC,0.434
15,GACTACCA,-0.0944
16,CAATGGAC,-0.189
17,GTATACAC,0.323
18,ATATGTTA,0.284
19,ATGTAATC,0.367
20,CGTGCCCA,0.355
21,ATAAACCG,-0.195
22,CATGTGTA,0.331
23,CCAAGGCA,0.458
24,AGGCATCG,0.404
25,ACACGGGC,0.259

row,Sequence,PBM E-score
1,CCACAACA,-0.0484
2,GAAGGAGC,-0.251
3,CTAGGAGC,-0.225
4,ACAGCCAT,0.172
5,ACAACATG,0.359
6,ACAGGATG,0.00887
7,ATCAACAG,0.0788
8,GTACCTAC,0.405
9,CGGAACAA,0.0225
10,ACATCGGG,-0.13
11,TTACAGAA,0.106
12,CGCGTAAA,0.392
13,ATACACTA,0.124
14,CTCTCTGC,-0.112
15,GGAAGGAA,0.384
16,ACTTGCCG,-0.189
17,TAAGGCGA,-0.0665
18,GTTTACAA,0.336
19,GACCTCAC,-0.243
20,AAGGAAGG,0.176
21,GTAGGAGA,-0.184
22,CAAGGCAG,0.0705
23,CCAGGAAA,0.324
24,CTGTAGGC,0.285
25,GCCATGGA,-0.144

row,Sequence,PBM E-score
1,ACGCTCAG,-0.226
2,ATCCTTAA,0.00499
3,CCCTTTAC,0.15
4,ATTACAGA,0.24
5,CGCACGTA,0.154
6,AAACCTGG,0.0922
7,TGCCTTAA,0.471
8,TATGGCAA,-0.0849
9,CCGTTAAG,-0.0319
10,ACATGCCT,0.366
11,CGATCGCG,-0.102
12,GCCTGTTA,0.35
13,ACCACGGC,-0.108
14,CCGTGTTC,0.27
15,AAGCAGAC,-0.0963
16,CCCCTAAG,-0.313
17,GTCTACAC,0.275
18,TGGGCAAA,-0.0148
19,TTTACAAA,0.331
20,ATGGAACA,-0.111
21,ACGTGTAG,0.389
22,CAGTTAAA,0.0473
23,TAGGAGCA,0.0656
24,GAGACTCA,-0.251
25,CTTTACAC,0.415

row,Sequence,PBM E-score
1,CAAGGATG,0.121
2,CCTGTGAA,0.254
3,ATTTAGGC,0.339
4,ACAACATA,0.307
5,AGGGAACC,0.00909
6,AAAGGAAA,0.442
7,GCTGTAAA,0.25
8,ACAGGAGG,-0.0434
9,CGGCAACG,-0.0123
10,GGTGACAA,-0.12
11,CGCGTGTA,0.375
12,AACGACCG,-0.163
13,CTAGGCTC,0.043
14,ATACCTAA,0.071
15,GGGCACCA,0.171
16,GAATTACA,0.366
17,GGCACGTA,0.363
18,CCGATCAC,-0.0956
19,ATGTACAT,0.378
20,ACGTGTGA,0.184
21,TAAGGCAA,0.472
22,CTCATGTC,0.191
23,AGACTTTC,-0.187
24,CCACTCGA,-0.0827
25,GGTAGGTA,0.269

row,Sequence,PBM E-score
1,ATTACACG,0.435
2,ACTAGGGG,-0.223
3,TCAACCAA,0.0249
4,AAGCCACT,-0.172
5,GATAGGCA,0.473
6,CGGTGTAC,0.0428
7,AAGTGTAT,0.117
8,AACTTCCT,0.15
9,GCGTAAAA,0.314
10,CTACTCGA,0.0146
11,CAGGTATC,0.056
12,ACCGAATC,-0.00094
13,ATATACAC,0.358
14,ACACGATA,0.345
15,GGGGCACA,-0.202
16,CGAATAAC,0.0678
17,ATAACACA,0.332
18,GAACATAA,0.0111
19,GCATTACC,0.0719
20,GTATGCTA,-0.0526
21,ACCGTGTA,0.397
22,CGTGTAAA,0.438
23,GGCCTACA,0.00717
24,GCTGCAAC,-0.242
25,AGAGACGA,-0.246

row,Sequence,PBM E-score
1,AGCATAAC,0.0259
2,GTAGGTGA,0.0361
3,TATTCACA,0.221
4,AGGAAATC,0.373
5,ATTTACAC,0.412
6,AAACGTGC,0.118
7,ATTACGCC,0.102
8,TATAGGAA,0.412
9,GTACAGGA,0.343
10,CAACATGG,0.337
11,AAGCCCTG,-0.0744
12,CGGCAAAC,-0.217
13,CCTGTGTC,0.194
14,ACGAACAG,-0.0228
15,TTAAGGAA,0.398
16,GTTTCCTA,0.411
17,CCCAGCGC,-0.0444
18,ACAGCCGT,-0.24
19,CGGTAATC,-0.149
20,ATTCCTTG,0.0459
21,AAACAGCG,0.0286
22,GTGAGGCA,0.353
23,ATGGGGAG,-0.135
24,CTGCAGTC,-0.106
25,ACTTTCCT,0.383

row,Sequence,PBM E-score
1,GTATCCAA,-0.0981
2,CGTGCCCC,0.00946
3,AAATACAT,0.344
4,CGCACCTC,-0.0771
5,CGACTCTC,-0.347
6,CTGTTTTA,0.0859
7,GCCATGCA,-0.135
8,CTGTGTTA,0.334
9,CACATACA,0.239
10,GGCGTGCA,-0.243
11,GGTGTAAA,0.297
12,ACAAGGCA,0.449
13,AGCTACAG,-0.0877
14,AGTGTTAA,0.264
15,CGAGCCAG,-0.0469
16,CGGTGTCC,-0.376
17,TGTAGGAA,0.406
18,ATCGAAAG,-0.0284
19,CAAGGAAG,-0.00272
20,GACACGAC,0.31
21,CTGAACAG,-0.0714
22,CGCAGGCC,0.123
23,ATGACCAG,0.199
24,TGTGTTAA,0.401
25,CCCGCTTC,-0.191

row,Sequence,PBM E-score
1,ATGTGTAC,0.285
2,AACACGAG,0.288
3,GGGCCCAC,-0.255
4,GAGAAATC,-0.077
5,GCAAGGGA,-0.155
6,GTTAGGCA,0.454
7,GGAGCGCA,-0.281
8,ACAGGCGC,0.371
9,CTGTGGCC,-0.0368
10,TCGTAGAA,0.0868
11,ATGCGCTG,-0.00636
12,CGCTCAAG,-0.0197
13,CCTGTGCG,0.185
14,AACGTTAT,0.123
15,GGATTAGA,-0.13
16,GACAGGTA,0.25
17,AATGTAAC,0.218
18,AGTGCCAA,-0.0129
19,CGGGCAAC,-0.129
20,ACATTACT,0.218
21,AAAGGCTC,0.354
22,CCGCAGGC,0.272
23,GACTCCTA,-0.00028
24,CACTGTCC,-0.196
25,AGTGATAG,0.0766

row,Sequence,PBM E-score
1,GCATGTAC,0.321
2,ATAGGAAC,0.456
3,CCTGCAGA,0.303
4,CGTACCTC,-0.144
5,GCTGCCTA,0.282
6,ATTTTACA,0.336
7,ATTCAATA,0.0942
8,TACATCTA,0.227
9,GGGCACTA,0.0732
10,ACCAGCGT,-0.0988
11,ACTGGTGG,-0.246
12,ACCTGCTC,0.166
13,ATCTTCAT,-0.0494
14,ACATGTTC,0.295
15,AAGGTCCC,-0.184
16,GTAGAAGA,-0.00994
17,AAGCAGTG,0.0592
18,CACAGACC,0.0761
19,AAGGAACA,0.453
20,CCAGGCAC,0.487
21,CGCCTTAA,0.323
22,AAATGTTA,0.288

# — the supplement of paper PMC3334620
